Values joined by “and” are separate entries in the source; they are usually repeats but may differ in a detail not shown here. Equal values may be shown once.

The first experiment deals with 5'-AMP-activated protein kinase catalytic subunit alpha-1 (Homo sapiens) (UniProt Q13131). The following applies: at 0.1 µM.
5'-AMP-activated protein kinase catalytic subunit alpha-1 (Homo sapiens), sequence (Q13131 whole entry, looked up): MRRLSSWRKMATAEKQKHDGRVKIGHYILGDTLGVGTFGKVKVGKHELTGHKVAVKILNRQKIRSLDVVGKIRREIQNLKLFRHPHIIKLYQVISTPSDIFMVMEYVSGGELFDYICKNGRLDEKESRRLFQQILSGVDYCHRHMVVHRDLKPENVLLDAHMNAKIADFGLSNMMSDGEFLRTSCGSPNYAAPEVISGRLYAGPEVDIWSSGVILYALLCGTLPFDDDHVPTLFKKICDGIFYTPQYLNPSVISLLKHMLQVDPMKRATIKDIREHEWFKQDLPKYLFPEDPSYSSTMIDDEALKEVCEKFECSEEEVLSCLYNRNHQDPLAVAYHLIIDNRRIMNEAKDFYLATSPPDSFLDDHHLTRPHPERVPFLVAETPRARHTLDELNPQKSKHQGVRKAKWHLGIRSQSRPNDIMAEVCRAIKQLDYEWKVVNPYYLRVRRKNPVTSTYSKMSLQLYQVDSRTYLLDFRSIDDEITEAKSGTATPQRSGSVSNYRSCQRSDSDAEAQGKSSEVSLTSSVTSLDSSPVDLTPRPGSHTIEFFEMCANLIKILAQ
A word on the inhibition: it is the relative decrease from the control value, in per cent. As to `c1cnn2ncc(-c3ccnc(NCCCN4CCOCC4)n3)c2c1`, the inhibition came out at 2.28%.

Consider `FC(F)(F)CNc1nccc(-c2cnn3ncccc23)n1`, for which the inhibition turned out to be 1.91%.

With `CCS(=O)(=O)c1ccc(OC)c(Nc2ncc(-c3cccc(F)c3)o2)c1`, the inhibition was found to be 2.82%.

As to `COc1ccc(Nc2ncc(-c3ccccc3)o2)cc1OC`, the inhibition worked out at 0.83%.

As to `Cc1nnc(-c2cccc(-c3ccc(C(=O)NCC4CC4)cc3)c2)o1`, the inhibition came to 5.16%.

Regarding `COc1cc(N2CCN(C(C)C)CC2)ccc1Nc1nc(Nc2cccc3ncccc23)c2cc[nH]c2n1`, the inhibition was 0.27%.

In the case of `Cn1c(-c2nonc2N)nc2cnccc21`, the inhibition was determined as 3.36%.

In the case of `CC1=C(C(=O)Nc2ccc3[nH]nc(C)c3c2)C(c2ccc(C(F)(F)F)cc2)CC(=O)N1` (configuration not stated), the inhibition was determined as 4.08%.

With `CN1CCC(n2cnc(-c3ccc(F)cc3)c2-c2ccnc(NCCO)n2)CC1`, the inhibition turned out to be 2.98%.

In the case of `COc1cc(Nc2ncc(-c3ccccc3)o2)cc(OC)c1`, the inhibition turned out to be 2.43%.

Take `CC1=C(C(=O)Nc2ccc3[nH]ncc3c2)C(c2ccc(F)cc2)N=C(c2ccc(C(F)(F)F)nc2)N1` (configuration not stated): the inhibition is 1.92%.

Consider `Cc1ccc(-c2cc3c(NC(=O)C4CC4)ncnc3o2)cc1`, for which the inhibition was found to be 3.13%.

As for `O=C1Nc2ccccc2/C1=C1\CCc2cc(O)ccc21`, the inhibition stood at 5.27%.

On to `CN(C)CCNC(=O)Nc1ccc(N(C)c2ccnc(Nc3ccc(CS(C)(=O)=O)cc3)n2)cc1`, for which the inhibition was 2.62%.

Turning to `CS(=O)(=O)CCNCc1ccoc1-c1ccc2ncnc(Nc3ccc(OCc4ccccc4)cc3)c2c1`, the inhibition is -0.71%.

On to `CS(=O)(=O)Nc1ccc(-c2ccc3c(NC(=O)C4CC4)n[nH]c3c2)cc1`, for which the inhibition was found to be 3.58%.

Take `O=C(Nc1n[nH]c2nnc(-c3cccnc3)cc12)C1CC1`: the inhibition was -0.35%.

As to `CC1(C)CC(n2cnc(-c3ccc(F)cc3)c2-c2ccnc(N)n2)CC(C)(C)N1`, the inhibition came out at 0.3%.

For the compound `CNC(=O)c1ncccc1Nc1nc(Nc2cc3c(cc2OC)CCCN3C(=O)CN(C)C)nc2[nH]ccc12`, the inhibition turned out to be 5.47%.

For `COc1cccc(-n2ncc3c(N/N=C/c4ccc(C(=O)NCCN(C)C)cc4)ncnc32)c1`, the inhibition is 3.69%.

In the case of `Cc1c2ccc(N(C)c3ccnc(Nc4cccc(S(N)(=O)=O)c4)n3)cc2nn1C`, the inhibition was 3.77%.

Consider `OCCCNc1nccc(-c2c(-c3ccc(F)cc3)nn3cc(C(F)(F)F)ccc23)n1`, for which the inhibition is 2.58%.

In the case of `COc1cccc(Nc2nccc(-c3cnn4ncccc34)n2)c1`, the inhibition worked out at 2.19%.

For `O=C(O[C@H]1CN[C@H](C#Cc2cc3ncnc(Nc4ccc(OCc5cccc(F)c5)c(Cl)c4)c3s2)C1)N1CCOCC1`, the inhibition amounted to 4.66%.

Take `NS(=O)(=O)c1ccc(N/N=C2\C(=O)Nc3ccc(C(=O)NCc4ccncc4)cc32)cc1`: the inhibition came out at 41.7%.

Turning to `CS(=O)(=O)CCNCc1ccc(-c2ccc3ncnc(Nc4ccc(OCc5ccccc5)cc4)c3c2)o1`, the inhibition was 2.94%.

Take `CCOc1ccc2c(-c3ccnc(Nc4cc(OC)cc(C(F)(F)F)c4)n3)cnn2n1`: the inhibition was 0.25%.

Take `Nc1nonc1-c1nc2cnccc2n1C1CC1`: the inhibition is 5.9% and 3.15%.

Take `CCN1CCC(C(=O)Nc2n[nH]c3nnc(-c4cccc(F)c4F)cc23)CC1`: the inhibition was found to be 0.5%.

As for `CS(=O)(=O)CCNCc1ccc(-c2ccc3ncnc(Nc4ccc(OCc5cccc(C(F)(F)F)c5)cc4)c3c2)o1`, the inhibition turned out to be 1.06%.

As for `Nc1nccc(-c2c(-c3ccc(F)cc3)ncn2C2CCNCC2)n1`, the inhibition was -1.82% and 0.38%.

A further experiment has the same target. To be noted: at 1 µM.
Regarding `c1cnn2ncc(-c3ccnc(NCCCN4CCOCC4)n3)c2c1`, the inhibition is 2.5%.

Turning to `FC(F)(F)CNc1nccc(-c2cnn3ncccc23)n1`, the inhibition came to 2.67%.

As for `CCS(=O)(=O)c1ccc(OC)c(Nc2ncc(-c3cccc(F)c3)o2)c1`, the inhibition was 5.78%.

`COc1ccc(Nc2ncc(-c3ccccc3)o2)cc1OC`: the inhibition is 5.29%.

On to `Cc1nnc(-c2cccc(-c3ccc(C(=O)NCC4CC4)cc3)c2)o1`, for which the inhibition was determined as 6.56%.

Take `COc1cc(N2CCN(C(C)C)CC2)ccc1Nc1nc(Nc2cccc3ncccc23)c2cc[nH]c2n1`: the inhibition turned out to be 0.86%.

Turning to `Cn1c(-c2nonc2N)nc2cnccc21`, the inhibition turned out to be 3.2%.

`CC1=C(C(=O)Nc2ccc3[nH]nc(C)c3c2)C(c2ccc(C(F)(F)F)cc2)CC(=O)N1` (configuration not stated): the inhibition came out at 24.4%.

Consider `CN1CCC(n2cnc(-c3ccc(F)cc3)c2-c2ccnc(NCCO)n2)CC1`, for which the inhibition was 6.22%.

For `COc1cc(Nc2ncc(-c3ccccc3)o2)cc(OC)c1`, the inhibition worked out at 5.67%.

For the compound `CC1=C(C(=O)Nc2ccc3[nH]ncc3c2)C(c2ccc(F)cc2)N=C(c2ccc(C(F)(F)F)nc2)N1` (configuration not stated), the inhibition was 8.74%.

As to `Cc1ccc(-c2cc3c(NC(=O)C4CC4)ncnc3o2)cc1`, the inhibition is 5.1%.

With `O=C1Nc2ccccc2/C1=C1\CCc2cc(O)ccc21`, the inhibition amounted to 13.4%.

`CN(C)CCNC(=O)Nc1ccc(N(C)c2ccnc(Nc3ccc(CS(C)(=O)=O)cc3)n2)cc1`: the inhibition came out at 5.07%.

Consider `CS(=O)(=O)CCNCc1ccoc1-c1ccc2ncnc(Nc3ccc(OCc4ccccc4)cc3)c2c1`, for which the inhibition is -0.55%.

For the compound `CS(=O)(=O)Nc1ccc(-c2ccc3c(NC(=O)C4CC4)n[nH]c3c2)cc1`, the inhibition was determined as 6.37%.

Turning to `O=C(Nc1n[nH]c2nnc(-c3cccnc3)cc12)C1CC1`, the inhibition was 0.39%.

`CC1(C)CC(n2cnc(-c3ccc(F)cc3)c2-c2ccnc(N)n2)CC(C)(C)N1`: the inhibition worked out at 1.1%.

On to `CNC(=O)c1ncccc1Nc1nc(Nc2cc3c(cc2OC)CCCN3C(=O)CN(C)C)nc2[nH]ccc12`, for which the inhibition is 6.88%.

For the compound `COc1cccc(-n2ncc3c(N/N=C/c4ccc(C(=O)NCCN(C)C)cc4)ncnc32)c1`, the inhibition was found to be 12.3%.

For `Cc1c2ccc(N(C)c3ccnc(Nc4cccc(S(N)(=O)=O)c4)n3)cc2nn1C`, the inhibition is 4.2%.

In the case of `OCCCNc1nccc(-c2c(-c3ccc(F)cc3)nn3cc(C(F)(F)F)ccc23)n1`, the inhibition stood at 1.3%.

Regarding `COc1cccc(Nc2nccc(-c3cnn4ncccc34)n2)c1`, the inhibition amounted to 10.9%.

On to `O=C(O[C@H]1CN[C@H](C#Cc2cc3ncnc(Nc4ccc(OCc5cccc(F)c5)c(Cl)c4)c3s2)C1)N1CCOCC1`, for which the inhibition stood at 4.92%.

For `NS(=O)(=O)c1ccc(N/N=C2\C(=O)Nc3ccc(C(=O)NCc4ccncc4)cc32)cc1`, the inhibition worked out at 75.5%.

Turning to `CS(=O)(=O)CCNCc1ccc(-c2ccc3ncnc(Nc4ccc(OCc5ccccc5)cc4)c3c2)o1`, the inhibition was 3.44%.

With `CCOc1ccc2c(-c3ccnc(Nc4cc(OC)cc(C(F)(F)F)c4)n3)cnn2n1`, the inhibition came to 1.28%.

For `Nc1nonc1-c1nc2cnccc2n1C1CC1`, the inhibition was 14.3% and 11.5%.

Take `CCN1CCC(C(=O)Nc2n[nH]c3nnc(-c4cccc(F)c4F)cc23)CC1`: the inhibition was found to be 2.46%.

As for `CS(=O)(=O)CCNCc1ccc(-c2ccc3ncnc(Nc4ccc(OCc5cccc(C(F)(F)F)c5)cc4)c3c2)o1`, the inhibition was 5.76%.

Take `Nc1nccc(-c2c(-c3ccc(F)cc3)ncn2C2CCNCC2)n1`: the inhibition is 0.26% and 0.1%.
